These results are taken from PubChem BioAssay AID1918 (Vanderbilt High Throughput Screening Facility, 2009).

The whole screen tested about 130,000 compounds, of which about 2,500 (1.9%) were called active.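 How the source made its calls: active means signal ratio slope over the read window, or its plate-corrected B-score, at least 3 SD from the plate mean, either direction; inactive means the rest.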 The full list was thinned out, with actives kept by preference.

In the experiment the target is ATP-sensitive inward rectifier potassium channel 1 (Homo sapiens) (UniProt P48048). Briefly: Kir1.1 channel activity modulation, library screen – cell-based, thallium flux, MLSMR library, primary screen (AID 1918).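 Further: B-score of the F/F0 ratio slope over 7 to 12 s after thallium.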 The following applies: Tet-inducible ROMK, thallium flux fluorescence; at 10 µM; actives lie on both sides.
ATP-sensitive inward rectifier potassium channel 1 (Homo sapiens), sequence (P48048 whole entry, looked up): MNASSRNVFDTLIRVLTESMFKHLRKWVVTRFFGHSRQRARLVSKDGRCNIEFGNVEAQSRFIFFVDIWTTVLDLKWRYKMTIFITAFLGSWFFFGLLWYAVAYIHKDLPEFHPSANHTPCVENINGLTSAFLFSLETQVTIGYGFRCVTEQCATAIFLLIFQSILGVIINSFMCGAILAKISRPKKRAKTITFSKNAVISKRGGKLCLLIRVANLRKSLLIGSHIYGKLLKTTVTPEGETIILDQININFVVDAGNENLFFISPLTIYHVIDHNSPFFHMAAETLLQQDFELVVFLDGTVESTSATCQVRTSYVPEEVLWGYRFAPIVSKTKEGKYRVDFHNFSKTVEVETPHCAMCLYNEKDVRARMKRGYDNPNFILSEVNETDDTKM
As to `COc1ccccc1C(c1nnnn1CC1CCCO1)N1CCN(c2ccccc2)CC1` (centres undefined), the B-score was -0.18 (inactive).
As for `COc1ccc(-c2[nH]ncc2CN(C)Cc2c(C)n[nH]c2C)c(OC)c1`, the B-score is 1.28 (active).
Consider `Cc1cc(NS(=O)(=O)c2ccc(NC(=O)c3cccc(OC(F)F)c3)cc2)nc(C)n1`, for which the B-score was 0.878 (inactive).
In the case of `CCCCc1nc(NCc2ccccc2)c(C#N)c2c1CCCC2`, the B-score is 0.19 (inactive).
The result for `CCCC(=O)NC(=S)Nc1ccc(CN2CCOCC2)cc1` reads 0.069 (inactive); that for `CC(Oc1ccc2ccccc2c1)C(=O)NNC(=S)NC(=O)c1ccco1` (centres undefined), 2.32 (inactive).
On to `COC(=O)c1ccccc1NC(=O)C1CC(=O)N(c2ccc(OC)cc2)C1` (centres undefined), for which the B-score was 0.403 (inactive).
On to `Cc1ccc(C(=O)C[n+]2cc(-c3ccccc3)n3c2CCCCC3)cc1`, for which the B-score was -3.3 (active).
As to `Cc1ccc(C2C3=C(Nc4[nH]n(-c5ccccc5)c(=O)c42)c2ccccc2C3=O)cc1` (centres undefined), the B-score was -2.43 (inactive).
On to `Cc1cc2cc(CN(Cc3cccs3)Cc3nnnn3CC3CCCO3)c(=O)[nH]c2cc1C` (centres undefined), for which the B-score is -5.43 (active).
Take `O=C(Nc1cccc([N+](=O)[O-])c1)Nc1ccc(Cl)cn1`: the B-score was 0.868 (inactive).
The result for `COc1ccc(-c2[nH]ncc2CN(C)Cc2cccnc2)c(F)c1` reads 0.572 (inactive); that for `CCOC(=O)c1sc(=S)n(-c2cccc(OC)c2)c1N`, -0.158 (inactive); that for `O=C(CN1CCCCCC1)NCCN1C(=O)S/C(=C\c2ccccc2Cl)C1=O`, -2.58 (active).
With `CC(=O)NC(Cc1ccc(F)c(F)c1)C(=O)NC1CCN(C(=O)c2ccc(C)cc2)CC1` (centres undefined), the B-score is -0.484 (inactive).
As for `O=C(Nc1ccccc1)N1CCN(Cc2ccccc2)CC1`, the B-score is -0.796 (inactive).
The result for `O=C(O)c1ccc2c(c1)C(=O)N(c1ccc(/C=C/C(=O)c3ccccc3)cc1)C2=O` reads -2.93 (active); that for `O=C(COc1ccccc1)Nc1ccc(N2CCN(C(=O)c3cccs3)CC2)cc1`, -0.916 (inactive); that for `CN(CC(=O)Nc1ccc(N2CCOCC2)cc1)CC(=O)Nc1ccccc1[N+](=O)[O-]`, -0.00205 (inactive).
As for `O=C(CN1CCC(O)(c2ccccc2)CC1)Nc1ccc2c(c1)OCCO2`, the B-score was 0.414 (inactive).
The same measure for `COC(=O)CN1C(=O)N/C(=C/c2ccc(OC)c(C)c2OC)C1=O`: 1.31 (inactive); for `COc1cc(/C=C/C(=O)OCC(=O)NC(=O)NCc2ccccc2)ccc1OCC#N`: 0.107 (inactive).
The same measure for `CCOC(=O)CSc1nnc(-c2ccc([N+](=O)[O-])cc2)o1`: -0.954 (inactive); for `Cc1ccc(N(C(=O)c2ccc(S(=O)(=O)N(C)C)cc2)C2C=CS(=O)(=O)C2)cc1` (centres undefined): -0.406 (inactive).
On to `Cc1ccc(C(=O)N/C(=C\c2ccco2)C(=O)N2CCSCC2)cc1C`, for which the B-score was 1.44 (inactive).
As for `COc1ccc(-c2[nH]ncc2CN(C)Cc2cc(C)[nH]n2)c(F)c1`, the B-score was 0.139 (inactive).
As to `CC(=O)c1cccc(CN2CCC(CO)(Cc3ccccc3)CC2)c1`, the B-score is -0.319 (inactive).
Turning to `Cc1ccc(NC(=O)c2cccnc2C(=O)Nc2ccc(C)cc2)cc1`, the B-score is 0.166 (inactive).
`CCOC(=O)c1c(NC(=O)CCl)sc(C(=O)N(CC)CC)c1C`: the B-score is 1.96 (active).
`Cc1cc(C)c2[nH]c(=O)c(C(c3nnnn3Cc3ccc4c(c3)OCO4)N3CCCC3)cc2c1` (centres undefined): the B-score was -1.8 (inactive).
With `CCOc1ccc(Br)cc1S(=O)(=O)N1CCC(C(=O)O)CC1`, the B-score was -0.0303 (inactive).
The result for `Cc1ccc2c(=O)oc(N(C)C)nc2c1` reads 2.36 (active); that for `CN(C)CC(O)COc1ccc(C(C)(C)c2ccc(OCC(O)CN(C)C)cc2)cc1` (centres undefined), -0.0221 (inactive); that for `COc1cccc(CC(=O)N2CCCC(CCC(=O)N3CCN(c4ccccn4)CC3)C2)c1` (centres undefined), 0.339 (inactive).
In the case of `Cc1nc(COc2cccc(Cl)c2)sc1C(=O)/C=C/N(C)C`, the B-score is -0.0177 (inactive).
The same measure for `Nc1ccccc1SC(C[N+](=O)[O-])c1ccccc1` (centres undefined): -8.64 (active); for `CCOC(=O)c1sc(=S)n2c1[nH]c(=O)c1ccc(C(=O)OC)cc12`: 6.64 (active); for `O=C(NCc1ccc2c(c1)OCO2)c1ccc2c(c1)C(=O)N(CC1CCCO1)C2=O` (centres undefined): 0.455 (inactive).
Take `COc1cc(NC(=O)COc2ccccc2Cl)ccc1NC(=O)C(C)C`: the B-score is -0.0152 (inactive).
For the compound `CC12CN(Cc3ccccc3)CC(C)(CN(Cc3ccccc3)C1)C2=NO`, the B-score was -3.21 (active).
As for `COc1ccc(-n2c(O)c(C=NCC(c3ccco3)N3CCCC3)c3ccccc3c2=O)cc1OC` (centres undefined), the B-score is 0.182 (inactive).
With `CCCCCCCNc1nc(Cl)nc(NCCO)n1`, the B-score is -0.271 (inactive).
Turning to `COC(=O)C1=C(C)NC2=C(C(=O)c3ccccc32)C1c1ccc(-c2ccc(C(=O)O)cc2)o1` (centres undefined), the B-score was 3.35 (active).
As to `CCCC(c1nnnn1C(C)(C)C)N1CCN(Cc2ccccc2)CC1` (centres undefined), the B-score is -13.3 (active).
The result for `CCc1ccc(-n2c(=S)sc3c(=O)n(-c4ccccc4OC)c(=S)[nH]c32)cc1` reads 0.222 (inactive); that for `COC(=O)c1ccc(NCC(=O)N2CCCCCC2)cc1`, -0.512 (inactive).
For `CCOC(=O)Cc1csc(NC(=O)CSc2nnc(-c3cccnc3)n2Cc2ccco2)n1`, the B-score was 0.0388 (inactive).
As for `CCOC(=O)CSc1nc2c(sc(=S)n2CCc2ccccc2)c(=O)n1Cc1ccco1`, the B-score was 0.0111 (inactive).
As to `O=C(O)CCC(=O)Nc1nc2ccc([N+](=O)[O-])cc2s1`, the B-score was 0.0361 (inactive).
Regarding `CCC1(C)Cc2c(sc3nc4n(c(=O)c23)CCCS4)CO1` (centres undefined), the B-score is -0.196 (inactive).
On to `O=C(Cn1nc(CNc2ccc(Cl)cc2)[n+]2c1CCCCC2)c1ccc(Cl)cc1`, for which the B-score was -3.24 (active).
Consider `O=C(NNC(=S)NCc1ccco1)C(c1ccccc1)c1ccccc1`, for which the B-score was -0.0839 (inactive).
As to `COc1ccc(N(CC(=O)Nc2ccc(C)cc2C)S(=O)(=O)c2ccccc2[N+](=O)[O-])c(OC)c1`, the B-score was -0.208 (inactive).
The result for `Cc1ccc(-n2c(O)c(C=Nc3ccc(S(=O)(=O)Nc4ncccn4)cc3)c3ccccc3c2=O)cc1C` reads 0.113 (inactive).
In the case of `COC(=O)N/N=C/c1cn(CCCOc2ccc(C)cc2)c2ccccc12`, the B-score is 0.506 (inactive).
Consider `CCc1cc2c(=O)c(-c3ccc(F)cc3)c(C(F)(F)F)oc2cc1OCC(=O)O`, for which the B-score is -0.413 (inactive).
The result for `O=c1c2c(nc3cc(-c4cccc(Cl)c4)[nH]n13)CCCC2` reads -0.277 (inactive); that for `Cc1ccc(C)c(-n2cc(CN3CCN(C(=O)c4ncn[nH]4)CC3)c(-c3ccccc3)n2)c1`, -0.754 (inactive); that for `Oc1ccc2ccccc2c1N=Nc1nccs1`, 2.22 (active).
In the case of `CN(C)c1nc(-c2cccnc2)nc(-c2ccc(Cl)cc2)c1C#N`, the B-score was -1.03 (inactive).
The same measure for `O=C(NCc1ccc(Cl)cc1)NCc1ccc(Cl)cc1`: -0.951 (inactive); for `COc1ccc(CN(C(=O)c2cccs2)c2nccs2)cc1OC`: 4.52 (active).
Take `Cc1ccc(C)c(NC(=O)CCC(=O)N/N=C2/CC(=O)CC(C)(C)C2)c1`: the B-score was -0.197 (inactive).
For the compound `CSc1nc2nc3c(c(=O)n2[nH]1)CCC3`, the B-score is 1.45 (active).
Take `O=C(N/N=C/c1ccc([N+](=O)[O-])cc1)c1c[nH]c2ccccc12`: the B-score was -0.0103 (inactive).
For `CCC(C)(C)NC(=O)C(c1cccc(OC)c1OC)N(CC(C)C)C(=O)CCC(=O)Nc1cc(C)on1` (centres undefined), the B-score is -1.25 (inactive).
Take `CC(C)OCCCNc1ncnc2c1[nH]c1ccc(F)cc12`: the B-score is -2.49 (inactive).
`COc1ccc(CC2(CO)CCN(Cc3cnn(C)c3)CC2)cc1`: the B-score is 0.221 (inactive).
As to `CCn1cc(CN2CCCC(CNS(=O)(=O)Cc3ccccc3)C2)cn1` (centres undefined), the B-score is -1.12 (inactive).
As for `CCOC(=O)Cc1csc(NC(=O)CSc2nc(C)cc(=O)[nH]2)n1`, the B-score was -0.406 (inactive).
The same measure for `CCc1cccc2c(=O)c(C(=O)NCCCOC)c[nH]c12`: 0.0144 (inactive); for `O=C(NCCCN1CCOCC1)c1ccccc1NS(=O)(=O)c1ccc(F)cc1`: 0.243 (inactive).
Turning to `O=C(CCN1CCc2ccccc2C(O)(c2ccccc2)C1)c1ccc2c(c1)OCCO2` (centres undefined), the B-score was -3.53 (active).
Regarding `CN(C)S(=O)(=O)c1cccc(NC(=O)COC(=O)/C=C/c2cccs2)c1`, the B-score is 0.12 (inactive).
As to `O=C(Nc1ncccn1)c1cccs1`, the B-score is 0.282 (inactive).
`COc1cc2c(cc1OC)C(C(C)C)=NC(C)(C)C2`: the B-score was -0.0102 (inactive).
Regarding `CC(NC(=O)CC1SC(N)=NC1=O)c1ccccc1` (centres undefined), the B-score was 1.24 (active).
In the case of `CCOC(=O)C1(CC2CCCCO2)CCN(Cc2nc(-c3cccs3)oc2C)CC1` (centres undefined), the B-score was -0.7 (inactive).
In the case of `CCN1CCC2(CCN(Cc3cn[nH]c3-c3ccc(OC)c(F)c3)C2)C1` (centres undefined), the B-score is 0.101 (inactive).
Consider `CCOc1ncccc1C(=O)OCC(=O)NC1CC1`, for which the B-score was 0.144 (inactive).
For `N#C/C(C(=S)Nc1ccccc1)=C1/NN=C(N2CCOCC2)N1c1ccccc1`, the B-score was 0.219 (inactive).
For the compound `Cc1ccc(SCCC(=O)NCc2ccccn2)cc1`, the B-score is -0.142 (inactive).
The same measure for `Cc1cc(/C=C2/C(=N)N3C(=NC2=O)SN=C3S(C)(=O)=O)c(C)n1-c1ccccc1`: 1.2 (active); for `CCc1nc2ccccc2c(C(=O)NCc2ccc(OC)cc2)c1C`: 0.0138 (inactive); for `Nc1nnn(CC(=O)N/N=C/c2ccc(O)cc2)n1`: 0.102 (inactive).
Regarding `CN(C)C(=O)c1cccn(Cc2cccc(C(F)(F)F)c2)c1=O`, the B-score is 0.481 (inactive).
As to `Cc1cccc(NC(=S)Nc2ccc(Cl)c(Cl)c2)c1`, the B-score is 0.116 (inactive).
As to `Cc1ccc(S(=O)(=O)NCC(=O)N2CCN(c3ccccn3)CC2)cc1`, the B-score is 0.248 (inactive).
On to `O=C(c1ccncc1)N1CCN(c2ccc3ccccc3n2)CC1`, for which the B-score was -0.138 (inactive).
The same measure for `CCOc1cccc(C(=O)Nc2nnc(-c3cccs3)s2)c1`: 1.45 (inactive); for `N#C/C(=C\C1=C(N2CCOCC2)C(=C\c2ccccc2)/CC1)C(=O)Nc1ccccc1F`: -3.73 (active).
On to `Cc1ccccc1NC(=S)NNC(=O)c1cccc(Br)c1`, for which the B-score is -1.36 (inactive).
`CN(Cc1ccccc1)Cc1ccccc1F`: the B-score is 0.0291 (inactive).
`O=C(Cn1ncc(N2CCCC2)c(Br)c1=O)c1ccc(Cl)cc1`: the B-score is -0.342 (inactive).
